We go through 8 molecules from ChEMBL document CHEMBL3988442, “University of Dundee, Small-Polar-MMV Screening Library” (2021).

Each structure is given as a SMILES string. For some of these results: Measured potencies and affinities stand elsewhere.

Holding throughout (set-up): scale not given: direction of the effect not stated beside the values
The target in test [1] is Protein translocase subunit SecA (Escherichia coli (strain K12)) (UniProt P10408). The test can be described thus: Assay to Identify E. coli SecA ATPase Inhibitors. Format: functional. The settings on record: 30 µM.
Test [2] has as its target T1, Ubiquitin-activating enzyme e1, putative (Leishmania donovani (strain BPK282A1)) (UniProt E9BSI1).
T1 sequence (whole entry): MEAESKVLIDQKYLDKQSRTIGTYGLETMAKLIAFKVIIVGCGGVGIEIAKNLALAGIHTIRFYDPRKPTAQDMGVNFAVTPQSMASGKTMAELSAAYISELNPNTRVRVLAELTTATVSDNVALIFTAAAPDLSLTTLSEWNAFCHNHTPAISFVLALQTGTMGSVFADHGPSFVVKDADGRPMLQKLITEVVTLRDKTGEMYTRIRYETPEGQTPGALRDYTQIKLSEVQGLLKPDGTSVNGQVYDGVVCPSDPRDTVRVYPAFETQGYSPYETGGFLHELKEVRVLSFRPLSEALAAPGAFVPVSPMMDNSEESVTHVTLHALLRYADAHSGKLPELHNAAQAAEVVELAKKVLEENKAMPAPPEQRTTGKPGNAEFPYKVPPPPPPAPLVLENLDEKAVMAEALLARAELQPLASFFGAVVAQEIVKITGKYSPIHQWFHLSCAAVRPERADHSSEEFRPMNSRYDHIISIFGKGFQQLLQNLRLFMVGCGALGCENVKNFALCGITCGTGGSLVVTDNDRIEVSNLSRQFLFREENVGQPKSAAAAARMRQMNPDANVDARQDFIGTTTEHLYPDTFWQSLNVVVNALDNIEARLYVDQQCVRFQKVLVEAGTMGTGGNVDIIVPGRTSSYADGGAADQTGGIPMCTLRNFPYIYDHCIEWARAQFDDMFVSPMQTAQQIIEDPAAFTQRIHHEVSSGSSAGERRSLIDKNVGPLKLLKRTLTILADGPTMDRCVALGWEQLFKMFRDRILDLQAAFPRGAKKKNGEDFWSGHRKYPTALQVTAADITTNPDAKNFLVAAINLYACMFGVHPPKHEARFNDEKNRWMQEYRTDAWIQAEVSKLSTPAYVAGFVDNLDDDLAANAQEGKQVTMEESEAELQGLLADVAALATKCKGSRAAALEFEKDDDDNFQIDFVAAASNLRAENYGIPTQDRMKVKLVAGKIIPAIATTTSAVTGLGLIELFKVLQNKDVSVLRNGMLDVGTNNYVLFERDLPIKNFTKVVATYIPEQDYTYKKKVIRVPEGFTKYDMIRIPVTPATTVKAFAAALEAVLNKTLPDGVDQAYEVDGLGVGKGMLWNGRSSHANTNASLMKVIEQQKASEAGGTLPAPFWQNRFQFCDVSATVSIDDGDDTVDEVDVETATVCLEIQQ
The test can be described thus: Leishmania donovani Ubiquitin Activating Enzyme (LdE1). Format: functional. The following applies: 30 µM.

In test [3] the target is AMP-activated protein kinase, AMPK (Homo sapiens) (UniProt P54646+O43741+P54619+Q9UGJ0+Q9Y478+Q13131+Q9UGI9). The test can be described thus: AMP-dependent Kinase enzyme assay. An in vitro enzyme assay that detects ADP turnover that is directly proportional to AMPK activity. This uses naive AMPK that is activated during the assay with MK-8722. Format: functional. The following applies: 30 µM.

The target of test [4] is Sialic acid-binding Ig-like lectin 9 (Homo sapiens) (UniProt Q9Y336). The test can be described thus: Hs-Siglec9 ALPHAscreen SOP 20170721. The settings on record: 10 µM.
For the next test, the system named is Trypanosoma cruzi. Put plainly: Trypanosoma cruzi phosphomannomutase and mannose-1-phosphate guanylyltransferase assay. Format: functional. The following applies: 10 µM.
The target in test [5] is T2, Arginase-2, mitochondrial (Homo sapiens) (UniProt P78540).
T2 sequence (whole entry): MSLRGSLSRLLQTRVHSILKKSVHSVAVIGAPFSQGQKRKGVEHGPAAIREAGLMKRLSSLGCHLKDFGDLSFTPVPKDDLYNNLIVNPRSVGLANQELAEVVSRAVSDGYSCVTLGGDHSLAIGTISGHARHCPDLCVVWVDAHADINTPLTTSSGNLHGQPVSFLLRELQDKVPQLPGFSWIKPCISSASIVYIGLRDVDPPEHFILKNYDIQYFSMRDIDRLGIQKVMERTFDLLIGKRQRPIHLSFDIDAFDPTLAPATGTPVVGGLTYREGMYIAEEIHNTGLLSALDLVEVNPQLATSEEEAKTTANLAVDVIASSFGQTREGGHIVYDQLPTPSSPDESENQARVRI
Put plainly: in vitro enzyme assay to detect the production of urea directly proportional to the activity of Arginase II. Also: in the data most compounds retested in dose-response had high values. The settings on record: 33.3 µM. It is filed as functional.

In test [6] the target is T3, Proteasome subunit beta (Trypanosoma cruzi) (UniProt O96673).
T3 sequence (whole entry): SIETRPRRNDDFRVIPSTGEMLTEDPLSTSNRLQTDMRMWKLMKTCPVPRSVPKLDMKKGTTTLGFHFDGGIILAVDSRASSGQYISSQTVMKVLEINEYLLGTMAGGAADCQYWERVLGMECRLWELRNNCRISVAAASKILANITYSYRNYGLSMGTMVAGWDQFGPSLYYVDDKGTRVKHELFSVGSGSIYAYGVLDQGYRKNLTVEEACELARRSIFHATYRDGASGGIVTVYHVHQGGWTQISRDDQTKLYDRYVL
Put plainly: Trypanosoma cruzi proteasome chymotrypsin-like activity (TcProtChymo) assay. Also: in the data most compounds retested in dose-response had high values. The following applies: 9.37 µM. It is filed as functional.

For a further test, the species on record is Homo sapiens. Put plainly: To identify inhibition of the IFN signalling (Jak-Stat) pathway via expression of an eGFP reporter gene under the control of an IFN-stimulated response element (ISRE) containing MxA promoter. The following applies: 30 µM. Format: functional. A general note: In a reporter assay the amount or activity of a reporter protein is the signal.

Test [7] addresses T4, Tyrosyl-tRNA synthetase, putative (Trypanosoma cruzi (strain CL Brener)) (UniProt Q4DSP6).
T4 sequence (whole entry): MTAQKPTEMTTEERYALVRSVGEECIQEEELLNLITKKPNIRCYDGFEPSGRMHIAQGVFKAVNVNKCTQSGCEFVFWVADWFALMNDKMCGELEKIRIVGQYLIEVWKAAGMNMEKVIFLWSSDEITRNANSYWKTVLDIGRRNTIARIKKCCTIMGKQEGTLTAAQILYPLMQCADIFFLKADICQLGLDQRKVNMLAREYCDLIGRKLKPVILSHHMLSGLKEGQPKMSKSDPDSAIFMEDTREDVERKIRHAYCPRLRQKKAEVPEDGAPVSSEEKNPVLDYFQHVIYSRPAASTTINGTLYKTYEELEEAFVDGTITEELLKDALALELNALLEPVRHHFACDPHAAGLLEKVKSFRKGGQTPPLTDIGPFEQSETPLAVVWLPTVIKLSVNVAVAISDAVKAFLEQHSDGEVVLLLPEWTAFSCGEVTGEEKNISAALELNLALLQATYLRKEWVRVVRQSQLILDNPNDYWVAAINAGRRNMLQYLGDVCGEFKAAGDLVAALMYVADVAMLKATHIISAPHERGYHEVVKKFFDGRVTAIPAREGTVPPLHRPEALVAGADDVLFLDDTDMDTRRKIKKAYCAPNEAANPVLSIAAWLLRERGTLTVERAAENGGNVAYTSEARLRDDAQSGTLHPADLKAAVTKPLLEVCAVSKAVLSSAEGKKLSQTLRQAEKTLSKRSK
Put plainly: Trypanosoma cruzi tyrosyl tRNA synthetase (TcYRS) _High Tyrosine SOP. Also: in the data most compounds retested in dose-response had high values. It is filed as functional. The following applies: 30 µM.

Test [8] addresses T4, Tyrosyl-tRNA synthetase, putative (Trypanosoma cruzi (strain CL Brener)). The test can be described thus: Trypanosoma cruzi tyrosyl tRNA synthetase (TcYRS) SOP. Format: functional. The following applies: 30 µM.
For test [9], the target named is Chromo domain-containing protein 1 (Saccharomyces cerevisiae (strain ATCC 204508 / S288c) (Baker's yeast)) (UniProt P32657). Put plainly: ScCHD-1 Enzyme Inhibition Assay. Also: in the data most compounds retested in dose-response had high values. Format: functional. The following applies: 30 µM.
Sequence of Chromo domain-containing protein 1 (Saccharomyces cerevisiae (strain ATCC 204508 / S288c) (Baker's yeast)) (P32657 whole entry, the tested form may be a part): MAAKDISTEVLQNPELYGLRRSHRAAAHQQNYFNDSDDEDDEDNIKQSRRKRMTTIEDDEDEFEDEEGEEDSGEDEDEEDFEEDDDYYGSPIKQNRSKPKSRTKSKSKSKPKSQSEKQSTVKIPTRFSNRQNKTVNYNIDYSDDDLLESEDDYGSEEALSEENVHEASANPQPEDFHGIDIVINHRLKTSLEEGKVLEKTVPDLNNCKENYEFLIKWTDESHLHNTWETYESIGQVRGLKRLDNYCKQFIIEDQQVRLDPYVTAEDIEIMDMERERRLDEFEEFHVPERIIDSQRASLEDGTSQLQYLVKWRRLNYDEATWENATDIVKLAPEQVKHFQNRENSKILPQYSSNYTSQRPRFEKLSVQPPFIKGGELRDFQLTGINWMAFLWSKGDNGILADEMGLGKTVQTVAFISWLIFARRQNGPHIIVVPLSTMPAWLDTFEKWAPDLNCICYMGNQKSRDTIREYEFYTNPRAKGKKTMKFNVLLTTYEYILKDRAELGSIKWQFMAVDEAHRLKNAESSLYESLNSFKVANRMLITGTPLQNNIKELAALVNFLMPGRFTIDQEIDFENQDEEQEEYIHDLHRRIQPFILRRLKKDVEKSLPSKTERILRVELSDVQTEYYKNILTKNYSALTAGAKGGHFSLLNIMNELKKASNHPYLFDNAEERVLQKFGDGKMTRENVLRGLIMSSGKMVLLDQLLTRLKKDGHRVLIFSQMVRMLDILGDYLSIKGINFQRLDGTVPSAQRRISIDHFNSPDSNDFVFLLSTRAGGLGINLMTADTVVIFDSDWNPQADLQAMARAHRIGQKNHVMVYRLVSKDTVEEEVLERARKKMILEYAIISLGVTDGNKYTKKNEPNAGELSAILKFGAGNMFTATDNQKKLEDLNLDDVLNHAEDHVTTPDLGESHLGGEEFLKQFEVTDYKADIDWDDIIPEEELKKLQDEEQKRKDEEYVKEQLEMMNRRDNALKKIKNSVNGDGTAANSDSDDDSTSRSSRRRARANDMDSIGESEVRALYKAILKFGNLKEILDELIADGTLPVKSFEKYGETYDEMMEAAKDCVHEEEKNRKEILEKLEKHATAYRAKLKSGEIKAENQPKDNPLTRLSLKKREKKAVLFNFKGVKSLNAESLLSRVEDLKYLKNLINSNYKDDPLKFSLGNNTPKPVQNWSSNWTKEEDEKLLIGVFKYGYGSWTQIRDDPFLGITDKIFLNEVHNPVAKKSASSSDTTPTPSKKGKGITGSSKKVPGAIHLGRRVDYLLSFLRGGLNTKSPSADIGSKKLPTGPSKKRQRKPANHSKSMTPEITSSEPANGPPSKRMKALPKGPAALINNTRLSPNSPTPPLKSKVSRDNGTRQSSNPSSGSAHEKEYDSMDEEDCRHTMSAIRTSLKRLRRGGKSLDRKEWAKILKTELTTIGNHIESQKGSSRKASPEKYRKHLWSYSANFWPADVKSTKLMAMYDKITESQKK

Sequence of Sialic acid-binding Ig-like lectin 9 (Homo sapiens) (Q9Y336 whole entry): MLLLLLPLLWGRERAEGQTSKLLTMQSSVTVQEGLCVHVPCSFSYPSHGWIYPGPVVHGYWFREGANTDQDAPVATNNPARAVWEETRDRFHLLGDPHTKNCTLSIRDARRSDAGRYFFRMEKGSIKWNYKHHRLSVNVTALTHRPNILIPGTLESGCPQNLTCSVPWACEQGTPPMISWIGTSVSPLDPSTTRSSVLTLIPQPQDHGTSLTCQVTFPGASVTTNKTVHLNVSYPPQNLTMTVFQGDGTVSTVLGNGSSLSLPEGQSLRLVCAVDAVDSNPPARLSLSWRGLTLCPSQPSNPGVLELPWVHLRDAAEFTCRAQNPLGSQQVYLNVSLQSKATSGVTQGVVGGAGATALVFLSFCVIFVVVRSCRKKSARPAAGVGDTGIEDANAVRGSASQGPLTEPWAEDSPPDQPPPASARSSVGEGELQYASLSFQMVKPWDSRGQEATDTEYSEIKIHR
Sequence of Protein translocase subunit SecA (Escherichia coli (strain K12)) (P10408 whole entry): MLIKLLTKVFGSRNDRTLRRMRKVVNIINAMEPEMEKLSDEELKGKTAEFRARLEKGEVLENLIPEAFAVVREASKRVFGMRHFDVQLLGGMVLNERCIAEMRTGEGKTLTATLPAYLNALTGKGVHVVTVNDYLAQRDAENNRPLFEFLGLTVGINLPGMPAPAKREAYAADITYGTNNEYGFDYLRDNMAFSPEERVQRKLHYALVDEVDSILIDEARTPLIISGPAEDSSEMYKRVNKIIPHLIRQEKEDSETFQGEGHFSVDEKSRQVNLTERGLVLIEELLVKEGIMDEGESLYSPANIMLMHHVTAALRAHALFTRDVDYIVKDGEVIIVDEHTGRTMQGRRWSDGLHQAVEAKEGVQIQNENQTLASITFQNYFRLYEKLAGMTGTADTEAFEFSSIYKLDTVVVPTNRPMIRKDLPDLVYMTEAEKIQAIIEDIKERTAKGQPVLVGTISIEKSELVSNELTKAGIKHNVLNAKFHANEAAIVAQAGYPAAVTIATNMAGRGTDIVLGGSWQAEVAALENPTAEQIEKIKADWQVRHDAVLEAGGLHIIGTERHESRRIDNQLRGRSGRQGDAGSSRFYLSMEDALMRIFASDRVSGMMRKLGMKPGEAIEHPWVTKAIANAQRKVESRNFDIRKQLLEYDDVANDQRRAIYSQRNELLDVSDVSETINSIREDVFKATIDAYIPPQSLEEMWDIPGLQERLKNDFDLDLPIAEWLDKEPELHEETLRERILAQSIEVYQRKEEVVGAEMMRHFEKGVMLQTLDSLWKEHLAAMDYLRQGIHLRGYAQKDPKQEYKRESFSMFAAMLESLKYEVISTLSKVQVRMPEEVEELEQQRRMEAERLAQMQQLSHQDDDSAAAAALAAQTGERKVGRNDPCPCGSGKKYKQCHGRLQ

Regarding `NC(=O)c1ccc(S(=O)(=O)NC2CCN(Cc3ccccc3)C2=O)cc1` (stereo not drawn), the Percent Effect in test [1] is -3.79%; in test [2], 17.7%; in test [3] it was 9.8%; in test [4], 5.49%; in the test with Trypanosoma cruzi, 0.472%; in [5] it was -3.42%. Also, the Percent Effect in test [6] was 0.901%; in the test listed under Homo sapiens, 2.7%; in test [7], 5.42%; in [8], 11.4%; in test [9] it was -6.86%.
On to `c1ccc(-c2noc(CNC3CCc4ncnn4C3)n2)nc1` (stereo not drawn), for which the Percent Effect in test [1] is -2.18%; in test [2], -5.41%; in test [3], -0.412%; in [4], 1.92%; with Trypanosoma cruzi, -4.74%; in test [5] it was 1.66%. Moreover, the Percent Effect is -5.57% in test [6]; 6.37% in the test listed under Homo sapiens; 2.97% in test [7]; 1.22% in test [8]; -1.02% in [9].
Consider `CCOC1CCCN(C(=O)c2cnc3c(cnn3C3CCCC3)c2)C1` (stereo not drawn), for which the Percent Effect in [1] is -4.83%; in [2], 0%; in test [3], 2.09%; in test [4], 0.582%; in the test on Trypanosoma cruzi it was -2.93%; in [5], -2.66%. Besides, the Percent Effect in test [6] is -2.38%; in the test filed under Homo sapiens, 24.1%; in test [7] it was 1.48%; in [8], -8.86%; in test [9], -4.24%.
Turning to `CS(=O)(=O)N1CCC(C(=O)NCCNc2ncccn2)CC1`, the Percent Effect in test [1] was -3.08%; in [2] it was 10.8%; in test [3], 2.54%; in test [4] it was -1.9%; with Trypanosoma cruzi, 8.45%; in test [5], -7.21%. For the same molecule, the Percent Effect in test [6] was 14.2%; in the test listed under Homo sapiens, 14.8%; in test [7], 6.93%; in test [8] it was 15.8%; in [9], -3.22%.
For `CC(C)N(C)S(=O)(=O)N(C)Cc1ccc2c(c1)OCO2`, the Percent Effect in test [1] was -6.28%; in [2], 15.6%; in [3], -11.7%; in [4], 5.6%; in the test with Trypanosoma cruzi, 10.5%; in [5] it was 2.49%. The Percent Effect in test [6] was 12.7%; in the test filed under Homo sapiens it was 13.3%; in test [7], 5.83%; in test [8], 21.9%; in test [9], -8.74%.
Regarding `O=C(c1ccco1)N1CCOCC2(C1)CN(c1ccccc1)C(=O)CO2` (stereo not drawn), the Percent Effect is -3.5% in [1]; 2.67% in test [2]; 5.75% in [3]; 17.4% in test [4]; -3.86% with Trypanosoma cruzi; -27.8% in test [5]. For the same molecule, the Percent Effect in [6] was -1.54%; in the test listed under Homo sapiens, 5.08%; in [7], 2.08%; in [8], -2.5%; in [9], -5.45%.
On to `CNC(=O)CC1CCN(Cc2nc(-c3ccc(SC)cc3)oc2C)CC1`, for which the Percent Effect was -7% in test [1]; 2.7% in [2]; -0.898% in [3]; 2.66% in test [4]; -2.7% with Trypanosoma cruzi; -0.952% in [5]. Also, the Percent Effect is 11.7% in [6]; 13.2% in the test filed under Homo sapiens; 7.94% in [7]; 0% in [8]; -2.7% in test [9].
For `O=C(c1ccc[nH]1)N1CCc2c(COCC3CC3)cncc2C1`, the Percent Effect was 0.487% in [1]; 13.5% in test [2]; 0.508% in test [3]; -7.71% in test [4]; -4.99% in the test with Trypanosoma cruzi; 0.955% in [5]. Further, the Percent Effect in [6] was found to be 29.1%; in the test listed under Homo sapiens, 0.5%; in test [7], 3.24%; in test [8], 12.8%; in test [9] it was 0.2%.
